Measured values published in PubChem BioAssay (NCI).
Compounds without any hit were thinned out: in the full panel of roughly 79,000, 15% have a hit. A number with no mark means an inactive call. Active and inactive are the calls of the source. Cut-off read from the data, not from the text of the source: active = growth inhibition above about 70%; inactive = the rest.

Experiments:
[1] = NCI Yeast Anticancer Drug Screen. Data for the rad50 strain (AID 155);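 note: 0% = growth of vehicle-only cultures of the same strain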; conditions: S. cerevisiae rad50 strain growth inhibition; at 50.0 µM; stronger effect = higher value
Procedure, shortened: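 Yeast carrying a defined DNA repair defect were exposed to test compounds, and growth was compared with vehicle-treated controls to give percent inhibition.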

[2] = NCI Yeast Anticancer Drug Screen. Data for the mec2-1 strain (AID 157); conditions: S. cerevisiae mec2-1 strain, at 50.0 µM, stronger effect = higher value
Procedure, shortened: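 Test agents were screened against the mec2-1 yeast strain, with defined DNA repair or cell cycle alteration. Growth was scored as inhibition against vehicle-only controls.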

[3] = NCI Yeast Anticancer Drug Screen. Data for the sgs1 mgt1 strain (AID 161);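 note: 0% = growth of cultures given vehicle only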; conditions: S. cerevisiae sgs1 mgt1 strain, at 50.0 µM, stronger effect = higher value
Procedure, shortened: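 Inhibition of yeast growth, normalised to vehicle-treated controls, is reported for a strain bearing genetic alterations in DNA damage repair.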

[4] = NCI Yeast Anticancer Drug Screen. Data for the cln2 rad14 strain (AID 165);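 note: 0% = growth equal to vehicle treated cultures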; conditions: S. cerevisiae cln2 rad14 strain, at 50.0 µM, stronger effect = higher value
Procedure, shortened: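 Growth of compound-exposed yeast (cln2 rad14 genotype) measured and expressed as inhibition relative to vehicle.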

[5] = NCI Yeast Anticancer Drug Screen. Data for the bub3 strain (AID 167); conditions: S. cerevisiae bub3 mutant strain, at 50.0 µM, stronger effect = higher value
Procedure, shortened: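 Compounds were applied to a genetically altered yeast strain carrying a cell-cycle control defect. Growth inhibition was scored against vehicle-treated controls.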

[6] = NCI Yeast Anticancer Drug Screen. Data for the mlh1 rad18 strain (AID 175); conditions: S. cerevisiae mlh1 rad18 strain growth inhibition; at 50.0 µM; stronger effect = higher value
Procedure, shortened: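 In this whole-cell yeast screen, a strain with altered DNA damage repair is challenged with compound, and its growth is measured against matched vehicle-treated controls.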

Row | Structure (SMILES) | growth inhibition [1] | growth inhibition [2] [%] | growth inhibition [3] | growth inhibition [4] [%] | growth inhibition [5] [%] | growth inhibition [6]
1 | CCCCCCCSC#N | -7.6% | 20.9 | -1.9% | -22.4 | 9.75 | 29.6%
2 | COC(c1ccccc1)(c1ccccc1)c1cc(NS(=O)(=O)c2ccccc2)ccc1NS(=O)(=O)c1ccccc1 | 14.2% | 3.9 | 13% | -17.1 | -4.7 | 8.05%
3 | CCCCOC(=O)NC(=O)c1cn(CCCOC(=O)CCCCCCCCC(=O)OCCCn2cc(C(=O)NC(=O)OCCCC)c(=O)[nH]c2=O)c(=O)[nH]c1=O | -23.2% | -28.2 | -32.8% | 5.05 | -5.85 | -35.9%
4 | O=C(O)Cc1cc(I)c(Oc2ccc(O)cc2)c(I)c1 | -5% | -29.4 | 6.05% | 15.2 | -9.5 | 3.9%
5 | CC(C)c1ccc(/C=C2\C=Nc3ccccc32)cc1 | 15.8% | 11.7 | 28.9% | 5.2 | 50.7 | 20.6%
6 | C=CCOC(=O)CCC(CCC(=O)OCC=C)C(C)=O | -25.4% | -19.4 | 0.55% | -9.6 | 4.1 | -11.5%
7 | O=C1NC(=O)N2CCCOC2C1c1ccccc1 (stereo not given) | 0.2% | -5.5 | 0.4% | -10.2 | -2.7 | 22.3%
8 | C=C(C)CS(=O)(=O)O | -0.15% | 3.45 | 1.85% | -13.1 | 3.35 | 1.65%
9 | COc1ccc(C(=O)N2CCCCC2)cc1 | -31.1% | -15.8 | -3.8% | -26.6 | -0.9 | -12.2%
10 | O=C(N/N=C\c1ccc(Cl)cc1Cl)c1ccccc1S | -59.4% | 6.45 | -4.55% | -0.2 | -13.2 | 5%
11 | O=C(CCN1CCC2CCC(C2)C1)c1ccc(Cl)cc1 (stereo not given) | 17.3% | 3.35 | 46.5% | -4 | 21.3 | -7.3%
12 | COC(C)C(NC=O)C(=O)O (stereo not given) | 18.8% | 10.9 | 7.45% | 8.65 | 9.95 | 1.9%
13 | BrC1CC2CC1C1C2CC2OC21 (stereo not given) | -26.9% | -12.7 | -22.4% | -3.9 | 9.2 | -48.2%
14 | CC(=O)OC1=C(C)C2=C3OC(=O)C(C)=C3CC[C@@]2(C)CC1 | 3.7% | 1.2 | 6.85% | 19.4 | 25 | 6.95%
15 | O=C(OCC1OC(OC(=O)c2ccc([N+](=O)[O-])cc2)CC(OC(=O)c2ccc([N+](=O)[O-])cc2)C1OC(=O)c1ccc([N+](=O)[O-])cc1)c1ccc([N+](=O)[O-])cc1 (stereo not given) | 11.2% | 15.2 | 4.1% | -7.35 | -4.15 | 36.5%
16 | O=c1[nH]c2cc(Cl)ccc2nc1/C(=N\Nc1ccccc1)C(O)c1ccc(Cl)c(Cl)c1 (stereo not given) | 11.6% | -4.8 | -9.55% | 24.4 | 17.1 | 19%
17 | NCCNCCCCCCCCCCCCOS(=O)(=O)O | -32.8% | -23.6 | -6.35% | -15.3 | -25 | -11.4%
18 | C(=N\c1nnc2ccccn12)/c1ccccc1 | 0.2% | -6.8 | -21.7% | -9.6 | -13.7 | -28.3%
19 | COc1ccc2c(c1)CC/C(=C\C1(Sc3ccccc3)CC1)C2O (stereo not given) | -12.1% | -3.35 | -10.2% | -16.6 | -10.7 | -15.8%
20 | Cc1ccc(N=C=C(c2ccc(Cl)cc2)c2ccc(Cl)cc2)cc1 | 73.2% (active) | 64.4 | 70.8% (active) | 60.2 | 59.6 | 77.2% (active)

Row | Structure (SMILES) | growth inhibition [1] | growth inhibition [2] [%] | growth inhibition [3] | growth inhibition [4] [%] | growth inhibition [5] [%] | growth inhibition [6]
21 | N#Cc1ccc(CCc2ccccc2)cc1 | 1.2% | -3.75 | 18.6% | 10.4 | 2.95 | -2.05%
22 | N#C/C(=C\c1ccc(F)cc1)C(=O)O | 13.2% | 0.8 | -7.9% | 4.2 | 8.5 | 18.4%
23 | O=C(Nc1ccc(F)cc1)C(=O)C(C(=O)c1ccccc1F)C1OC(=O)c2ccccc21 (stereo not given) | 2.8% | -0.05 | -10.6% | 1.55 | -0.35 | 2.25%
24 | COc1ccc(OC)c(NC(=O)CCCC(=O)C(C#N)c2ccccc2C)c1 (stereo not given) | 13.1% | -4.9 | -3.15% | 11.2 | 0.2 | 2.05%
25 | COc1ccc2nc(NCCNCCO)cc(NCCNCCO)c2c1 | -12.2% | -3.25 | 1.2% | 4.65 | -0.75 | 11.3%
26 | CC1(C)OC2OC(C3CC3)C(O)C2O1 (stereo not given) | -4.1% | 4.75 | 3% | -36.1 | 11.9 | -1.85%
27 | C\C(=C/C(=N/N=C\c1ccccc1O)c1ccccc1)c1ccccc1 | 13.8% | 10.9 | -4.45% | -3.5 | 5.6 | 5.15%
28 | Nc1ccccc1SC1CC(=O)N(c2cccc(Cl)c2)C1=O (stereo not given) | -10.6% | -25.4 | -4.7% | -7.3 | -1.05 | -25.1%
29 | C1CCCCC/C2=C(\CCCC1)CSCCCS2 | -25.8% | -19.9 | -16.1% | -14.6 | 0.55 | -36.5%
30 | COC(=O)CCC(CCC(=O)OC)([N+](=O)[O-])[N+](=O)[O-] | 0.4% | -1.95 | 4.5% | -55.6 | 10.7 | 3.3%
31 | Clc1cnnc2nc[nH]c12 | -10.8% | -7.4 | -24.2% | -28.1 | -15.8 | -23.2%
32 | CC1CCCC(C)(c2ccccc2)/C1=N\Nc1ccc([N+](=O)[O-])cc1[N+](=O)[O-] (stereo not given) | 36.2% | 13.9 | 9.65% | 18 | 2.1 | 29.9%
33 | COC(=O)C(NC(=O)COc1ccccc1[N+](=O)[O-])C(=O)OC | -15.2% | -1.3 | 0% | 3 | -12.6 | -12.3%
34 | Cc1ccc(S(=O)(=O)Oc2cccc(Br)c2)cc1 | 8.25% | -1.25 | 21.9% | -17.4 | -1.1 | 7.55%
35 | N#CC(c1cnc2ccccc2n1)c1cccc2ccccc12 (stereo not given) | -0.3% | 5.9 | 1% | -5.75 | -5.3 | 13%
36 | Oc1c(Br)cc(Br)cc1/C=C/NC(=S)NC1CC2CC1C1C=CCC21 (stereo not given) | 28.2% | 32.1 | 10.6% | -6.15 | 5.15 | 55.9%
37 | CC(C)CN(CC(C)C)/N=C/c1cc([N+](=O)[O-])ccc1O | -11.7% | 9 | -4.9% | -3.65 | -12.9 | -14.8%
38 | C=C1CC2(CC(c3ccccc3Cl)OC(c3ccccc3Cl)C2)OC1=O (stereo not given) | 27.2% | 47.2 | 23.2% | 33.2 | 20.7 | 18.8%
39 | c1ccc(C(Sc2ncnc3nc[nH]c23)c2ccccc2)cc1 | 15% | 13.2 | -3.85% | -22.5 | 18.1 | 0.1%
40 | C=C(CCC(Cl)C(O)CO)[Si](C)(C)C (stereo not given) | 37.5% | -19.2 | 52% | 45.3 | 49.2 | 48.6%
